Test [1] deals with Mitogen-activated protein kinase 10 (Mus musculus) (UniProt Q61831). The test is described as follows: JNK3 AlphaScreen Assay (AID 530; active = well fitted curve in either direction with a large enough effect, not every such curve was filed as active;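 also: kinase came from lysate of stimulated human HepG2 cells; signal reports phosphorylation of biotinylated GST-cJun 1-79 at Ser73 with 10 µM ATP; % is scaled to controls: 0 for no effect and ±100 for the full control effect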). Summed up:
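Activity was read by AlphaScreen after JNK3-containing HepG2 lysate (cytokine pre-activated) phosphorylated biotinylated GST-cJun with 10 uM ATP at room temperature. Phospho-Ser73 cJun antibody with Protein-A acceptor beads provided detection.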
On the technique in general: Bead proximity is the source of the signal in Alpha formats.

A short description of test [2]: Cell Viability - SH-SY5Y (AID 544).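 Also: cells exposed to compound for 40 hours; nearly all actives have a fitted effect of over 55% in size.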 The following applies: SH-SY5Y neuroblastoma cell viability; viability change, negative = cytotoxic: at 92.2 µM (top of the series). In a few lines:
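Cells were plated at 1500 per well and allowed 5 hr at 37 °C. Compounds were added across a concentration range and incubated 40 hr at 37 °C. CellTiter-Glo was added for 20 min at room temperature before luminescence reading.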

The nature of test [3]: Cellular Toxicity (caspase-3) HUV-EC-C (AID 656). Summed up: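 Read-out: luminescence proportional to caspase 3/7 activity, measured 20 min after adding Caspase-Glo 3/7 reagent. Cells (HUV-EC-C) had received compound for 16 hr at 37°C. Increases relative to DMSO and 100 uM tamoxifen gave concentration-response AC50 values.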
A short description of test [4]: Cellular Toxicity (caspase-3) Hek293 (AID 664).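 Also: cells exposed to compound for 16 h at 37 °C before readout.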 The settings on record: HEK293 caspase-3 activation, DMSO = 0%, 100 µM tamoxifen = 100%; at 92.2 µM (top of the series). In a few lines: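 qHTS, HEK293 (human embryonic kidney), 16 h cpd exposure in complete medium. Caspase-3/7 activation = luminescence increase; normalized to DMSO/100 uM tamoxifen; Hill-fit AC50.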

Test [5] is described as follows: Cell Viability - LYMP2-001 (AID 921).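 Also: 0% = DMSO only and full inhibition = tetraoctylammonium bromide control wells; nearly all actives have a fitted effect of over 70% in size.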 Summed up:
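qHTS, 1536-well; lymphoblastoid cells, 24 hr compound, 37 C; ATP by CellTiter-Glo, 30 min RT; luminescence; Hill-fit AC50.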

Test [6] in a line: MultiTox-Fluor Cytotoxicity Assay - LYMP1-002 - Live Cells (AID 955).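 Also: cells exposed to compound for 16 hours; % is scaled to controls: 0 for no effect and ±100 for the full control effect.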 Summed up:
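Cells were seeded at 2500 per well and incubated 5 hr. Compounds were then added for 16 hr at 37 C, followed by MultiTox-Fluor reagent for 60 min at room temperature and fluorescence reading of viable-cell protease signal.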

Test [7] in a line: Cell Viability - LYMP1-003 - Assay at 40 hr (AID 964). Also: % is scaled to controls: 0 for no effect and ±100 for the full control effect; nearly all actives have a fitted effect of over 60% in size. Summed up:
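Luminescent ATP signal (CellTiter-Glo) served as the viability read-out after 40 hr compound treatment of human lymphoblastoid LYMP1-003 cells at 37 C. Decreases in ATP were fitted with the Hill equation to give AC50.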

The nature of test [8]: Cell Viability - LYMP2-013 (AID 970).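 Also: 0% = DMSO only and full inhibition = tetraoctylammonium bromide control; nearly all actives have a fitted effect of over 55% in size.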 Summed up: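 Cytotoxicity is scored as a concentration-dependent drop in intracellular ATP in human lymphoblastoid cells after 24 hr compound exposure at 37 C. ATP is quantified by luciferase luminescence, and AC50 values come from Hill-equation modeling.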
Test [9] in a line: Cell Viability - LYMP2-019 (AID 973).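 Also: 0% = DMSO alone and full effect = 92 µM tetraoctylammonium bromide; nearly all actives have a fitted effect of over 55% in size.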 Summed up:
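Cytotoxicity is scored as a concentration-dependent drop in cellular ATP after cells (2500/well) receive compound for 24 hr at 37 C. Tetraoctylammonium bromide serves as positive control.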

The nature of test [10]: Cell Viability - LYMP2-002 (AID 977).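 Also: compound exposure lasted 24 h at 37 °C; plate controls were DMSO only for no effect and 92 µM tetraoctylammonium bromide for full effect.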 Summed up:
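Human lymphoblastoid cells, 2500/well, complete medium; 5 h 37 C settle; compound 24 h 37 C; CellTiter-Glo, 30 min RT; luminescence. Decrease in ATP = cytotoxicity; AC50 via Hill equation.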

A short description of test [11]: Cell Viability - LYMP2-008 (AID 980). Also: % is scaled to controls: 0 for no effect and ±100 for the full control effect; nearly all actives have a fitted effect of over 60% in size. Summed up: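 Cells seeded at 2500/well and rested 5 hr at 37 C; compounds added over a concentration range and incubated 24 hr at 37 C; CellTiter-Glo added, 30 min at room temperature; luminescence read and AC50 fitted with Hill model.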
Test [12] in a line: Cell Viability - LYMP2-010 (AID 981).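 Also: cells exposed to compound for 24 hours at 37 °C; % is scaled to controls: 0 for no effect and ±100 for the full control effect; nearly all actives have a fitted effect of over 55% in size.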 Summed up: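 Steps: seed 2500 LYMP2-010 cells per well; incubate 5 hr at 37 C; add compound; incubate 24 hr at 37 C; add CellTiter-Glo, wait 30 min at room temperature; read luminescence. Concentration-response fitted to Hill equation for AC50.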
The nature of test [13]: Cell Viability - LYMP2-016 (AID 984). Summed up:
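Acute toxicity in a Coriell human lymphoblastoid line is scored as loss of intracellular ATP over 24 h of treatment in complete medium. CellTiter-Glo signal is fitted across concentrations with the Hill equation to give AC50.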

A short description of test [14]: Cell Viability - LYMP2-020 (AID 986). In a few lines: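 Seed 2500 cells per well and incubate 5 hr at 37 C. Add compounds at a concentration series and incubate 24 hr at 37 C. Add CellTiter-Glo, wait 30 min at RT, read luminescence, and fit a Hill curve for AC50.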
Test [15] can be described thus: Cell Viability - LYMP2-022 (AID 987). In a few lines:
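Cells were seeded at 2500 per well, rested 5 hr at 37 C, and treated with titrated compounds for 24 hr at 37 C. Cellular ATP was then quantified by luciferase luminescence, and AC50 values were derived from Hill-modelled concentration-response curves.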

For test [16], the target named is Vitamin D3 receptor (Homo sapiens) (UniProt P11473). The test is described as follows: qHTS assay for small molecule agonists of vitamin D receptor signaling (AID 588543; calls by dose curve;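 also: 0% = DMSO basal and 100% = reference agonist control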). In a few lines: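 qHTS in agonist mode: compound titrations stimulate a VDR-driven β-lactamase reporter in HEK293T cells over 16 h at 37 °C. Response normalized to 50 nM 1α,25-dihydroxyvitamin D3 = 100%, DMSO = 0%; Hill fitting gives EC50 and maximal response.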
Sequence of Vitamin D3 receptor (Homo sapiens) (P11473 whole entry, looked up): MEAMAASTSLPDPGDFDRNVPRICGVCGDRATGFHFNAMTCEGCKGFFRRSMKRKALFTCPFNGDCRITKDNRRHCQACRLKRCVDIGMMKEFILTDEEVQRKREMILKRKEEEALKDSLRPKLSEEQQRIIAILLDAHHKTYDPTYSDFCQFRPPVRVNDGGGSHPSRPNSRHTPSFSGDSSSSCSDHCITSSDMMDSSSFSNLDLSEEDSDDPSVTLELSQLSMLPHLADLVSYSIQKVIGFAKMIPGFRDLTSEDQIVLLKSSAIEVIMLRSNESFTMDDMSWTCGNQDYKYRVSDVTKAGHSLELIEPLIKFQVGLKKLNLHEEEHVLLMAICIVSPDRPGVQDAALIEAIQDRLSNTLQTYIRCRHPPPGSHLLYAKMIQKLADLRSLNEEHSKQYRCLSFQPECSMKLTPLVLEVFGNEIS
On the technique in general: qHTS replaces the single test concentration by a dilution series.

Test [17] in a line: qHTS assay for small molecule agonists of retinoid X receptor alpha signaling (AID 588544). The following applies: HEK293T RXRa-UAS-bla, beta-lactamase reporter, 18 h; 530 nm emission.
Test [18] addresses Thyroid hormone receptor beta (Homo sapiens) (UniProt P10828). The test is described as follows: qHTS assay for small molecule antagonists of thyroid hormone receptor beta signaling (AID 588547; active = well fitted inhibition curve with a large enough effect in the signal ratio, with a control signal flat, not every such curve was filed as active; the % refers to the signal ratio;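 also: cells stimulated with 0.4 nM T3 agonist during compound exposure; % is scaled to controls: 0 for no effect and ±100 for the full control effect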). The settings on record: TR-UAS-bla HEK293, beta-lactamase ratio, antagonist mode, 18 h. In a few lines:
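TR-UAS-bla GripTite HEK293 cells in 2% charcoal/dextran FBS medium; compounds 0.59 nM to 92 uM with T3 at 0.4nM final, 18 h at 37 C. Beta-lactamase read by CCF4 fluorescence (460/530 nm); Hill fits gave IC50 and efficacy.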

Test [19] can be described thus: qHTS assay for small molecule disruptors of the mitochondrial membrane potential - 1 hr assay (AID 651754; calls by dose curve; also: % is scaled to controls: 0 for no effect and ±100 for the full control effect; nearly all actives have a fitted effect of over 35% in size). Summed up: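 Loss of mitochondrial potential shifts the cationic dye from red mitochondrial aggregates to green cytoplasmic monomers. Cells (HepG2) are treated with compound for 1 hr before a 30 min dye incubation at 37C.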
Test [20] deals with Tumor necrosis factor (Homo sapiens) (UniProt P01375). The test is described as follows: qHTS assay to identify small molecules that stimulate Tumor Necrosis Factor-alpha (TNF-alpha) secretion (AID 651757; active = well fitted curve in the direction sought with a large enough effect in the signal ratio; the % refers to the signal ratio; also: 0% is about no effect). In a few lines: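 Human monocytic THP-1 cells are plated, treated with compound and held at 37 C for 17 hrs. Labeled anti-TNF-alpha antibody mixture is then added; after 3 hr at room temperature, TR-FRET signal reports secreted TNF-alpha.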
Sequence of Tumor necrosis factor (Homo sapiens) (P01375 whole entry, looked up): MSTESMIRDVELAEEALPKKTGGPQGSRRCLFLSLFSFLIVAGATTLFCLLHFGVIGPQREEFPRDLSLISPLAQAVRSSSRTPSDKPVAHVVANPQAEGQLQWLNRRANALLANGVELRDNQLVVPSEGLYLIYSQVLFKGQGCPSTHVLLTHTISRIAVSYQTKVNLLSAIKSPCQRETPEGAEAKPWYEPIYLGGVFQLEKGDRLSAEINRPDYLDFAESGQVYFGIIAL

Several values for one entry are separate records, joined by “and”; a condition that tells them apart may be missing. Equal entries are not always repeated. Records with an inconclusive call do not appear. Activity calls are given as the source filed them. Unless noted, calls follow the shape of the dose curve; as a rule, active = well fitted curve in the direction sought with a large enough effect; inconclusive = small, poorly fitted or top-dose-only effect, or another doubt; inactive = no such curve, though single readings can be large; an effect the other way counts as inactive or inconclusive.

Sequence of Thyroid hormone receptor beta (Homo sapiens) (P10828 whole entry, looked up): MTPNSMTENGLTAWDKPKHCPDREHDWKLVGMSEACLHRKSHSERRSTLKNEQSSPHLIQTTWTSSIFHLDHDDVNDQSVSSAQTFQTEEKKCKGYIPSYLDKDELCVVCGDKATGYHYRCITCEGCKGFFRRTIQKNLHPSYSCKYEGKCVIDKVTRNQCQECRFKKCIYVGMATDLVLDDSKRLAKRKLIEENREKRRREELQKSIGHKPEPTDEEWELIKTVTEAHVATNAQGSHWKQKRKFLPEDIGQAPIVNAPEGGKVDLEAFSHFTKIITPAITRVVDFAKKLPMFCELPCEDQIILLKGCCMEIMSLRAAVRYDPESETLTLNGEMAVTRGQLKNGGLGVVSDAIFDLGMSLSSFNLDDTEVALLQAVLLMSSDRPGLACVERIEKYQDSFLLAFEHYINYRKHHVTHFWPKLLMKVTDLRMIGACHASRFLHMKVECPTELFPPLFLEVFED

As for `CC(C)(Cl)[N+](=O)[O-]`, the Potency result in test [1], in [2], in test [5], in test [7], in test [8] and in test [9] was “inactive” each time. For the same compound, the Potency entry in test [10], in test [11], in [12], in [13], in [14] and in test [15] was “inactive” each time. Further, the Potency result in test [19] was “inactive”. Also, the outcome in test [3], in test [6], in [16] and in test [20] was inactive. In addition, the caspase-3 activation in test [4] was -0.194% (inactive). In [17], the max response was -3.38%. Also, in test [18], the activity change % (negative = inhibition) was 9.2% (inactive).
For `O=[As](O)(O)c1ccc(Cc2ccc([As](=O)(O)O)cc2)cc1`, the activity change, negative = inhibition in test [1] is -5.31% [at 11.4 µM] (inactive).
In the case of `O=C(Cc1ccccc1)OCc1ccccc1`, the Potency entry in test [2], in [5], in test [7], in test [8], in test [9] and in test [10] was “inactive” throughout. Further, the Potency result in test [11], in [12], in test [13], in [14], in test [15] and in [19] was “inactive” throughout. For the same compound, the result in [3], in [6], in test [16] and in test [20] was inactive. Besides, in [4], the caspase-3 activation is 2.6% (inactive). The max response in test [17] turned out to be 10.7%. The activity change % (negative = inhibition) in test [18] is 0.158% (inactive).
`C1CC2OC2CC1C1CO1` (centres undefined): the Potency result in [1], in test [2], in test [5], in test [7], in [8] and in test [9] was “inactive” throughout. Also, the Potency result in test [10], in test [11], in test [12], in test [13], in [14] and in test [15] was “inactive” in each case. For the same compound, the Potency result in test [19] is “inactive”. In addition, the call in test [3], in test [6], in test [16] and in [20] was inactive. In test [17], the max response was -2.62%. In addition, the activity change % (negative = inhibition) in test [18] is 7.88% (inactive).
Take `CC(C)(OOC(C)(C)c1ccccc1)c1ccccc1`: the outcome in test [3], in test [6], in test [16] and in test [20] was inactive. Moreover, in [4], the caspase-3 activation is 4.99% (inactive). Moreover, the Potency entry in [5], in test [7], in test [8], in [9], in test [10] and in test [11] was “inactive” in each case. Further, the Potency result in [12], in test [13], in [14], in test [15] and in test [19] was “inactive” each time. Moreover, the max response in [17] was -7.49% and -13.6%. Also, the activity change % (negative = inhibition) in test [18] was 6.91% (inactive).
Take `C=CCc1cc(OC)c2c(c1)OCO2`: the Potency result in test [1], in test [2], in test [5], in [7], in [8] and in test [9] was “inactive” in each case. In addition, the Potency entry in [10], in [11], in [12], in test [13], in test [14] and in test [15] was “inactive” in each case. For the same compound, the Potency entry in test [19] is “inactive”. The compound was called inactive in test [3], in [6], in [16] and in [20]. Besides, in [4], the caspase-3 activation was 1.27% (inactive). Moreover, the max response in test [17] was -17.2%. Further, the activity change % (negative = inhibition) in test [18] was 4.98% (inactive).
For `ClCC(Cl)Cl`, the Potency result in test [2], in test [5], in test [7], in [8], in test [9] and in [10] was “inactive” each time. For the same compound, the Potency result in test [11], in test [12], in [13], in test [14], in [15] and in [19] was “inactive” in each case. The compound was called inactive in test [3], in test [6], in test [16] and in test [20]. Also, the caspase-3 activation in test [4] was -0.541% (inactive). In addition, in test [17], the max response is -11.1%. Besides, the activity change % (negative = inhibition) in [18] was 8.38% (inactive).
As for `ClCCOCOCCCl`, the Potency result in [1], in test [2], in [5], in test [7], in [8] and in test [9] was “inactive” throughout. In addition, the Potency entry in test [10], in test [11], in test [12], in [13], in test [14] and in [15] was “inactive” in each case. Moreover, in [19], the Potency result was “inactive”. Also, the compound was classed as inactive in [3], in test [6], in test [16] and in test [20]. In test [17], the max response was -19.5%. In [18], the activity change % (negative = inhibition) is 10.8% (inactive).
Take `CCNCC`: the Potency result in test [1], in test [2], in test [5], in test [7], in test [8] and in [9] was “inactive” each time. The Potency entry in test [10], in test [11], in test [12], in test [13], in test [14] and in test [15] was “inactive” in each case. Moreover, the Potency entry in test [19] is “inactive”. In addition, in [4], the caspase-3 activation was 1.2% (inactive). The compound was classed as inactive in test [6], in [16] and in [20]. In test [17], the max response was -7.47%. The activity change % (negative = inhibition) in [18] is 15.3% (inactive).

(Values after PubChem BioAssay (NCATS).)
